Among all 360,000 compounds or so, about 25,000 (6.9%) were called active. A call without a number means that no potency is given here. Roughly 9% stayed inconclusive and do not appear here. Calls follow the shape of the dose curve; as a rule, active = well fitted inhibition curve with a large enough effect; inconclusive = small, poorly fitted or top-dose-only effect; inactive = flat fitted curve, though single readings scatter. This excerpt belongs to a sample that is enriched for actives.
target: Luciferin 4-monooxygenase (Photinus pyralis) (UniProt P08659); experiment: qHTS profiling assay for firefly luciferase inhibitor/activator using purifed enzyme and Km concentrations of substrates (counterscreen for miR-21 project); conditions: purified FLuc, luminescence inhibition; series mostly up to 57.5 µM; also: nearly all actives have a fitted effect of over 55% in size
Outline: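 Purified P. pyralis luciferase, 10 nM final, with Km-level 10 uM D-luciferin and 10 uM ATP in 50 mM Tris acetate pH 7.5, 10 mM Mg acetate, 0.01% Tween-20, 0.05% BSA; 6-point qHTS titration about 60 µM downward; luminescence read.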
Potency is read from the fitted curve at half-maximal effect.

Chain of Luciferin 4-monooxygenase (Photinus pyralis) (P08659 whole entry, looked up): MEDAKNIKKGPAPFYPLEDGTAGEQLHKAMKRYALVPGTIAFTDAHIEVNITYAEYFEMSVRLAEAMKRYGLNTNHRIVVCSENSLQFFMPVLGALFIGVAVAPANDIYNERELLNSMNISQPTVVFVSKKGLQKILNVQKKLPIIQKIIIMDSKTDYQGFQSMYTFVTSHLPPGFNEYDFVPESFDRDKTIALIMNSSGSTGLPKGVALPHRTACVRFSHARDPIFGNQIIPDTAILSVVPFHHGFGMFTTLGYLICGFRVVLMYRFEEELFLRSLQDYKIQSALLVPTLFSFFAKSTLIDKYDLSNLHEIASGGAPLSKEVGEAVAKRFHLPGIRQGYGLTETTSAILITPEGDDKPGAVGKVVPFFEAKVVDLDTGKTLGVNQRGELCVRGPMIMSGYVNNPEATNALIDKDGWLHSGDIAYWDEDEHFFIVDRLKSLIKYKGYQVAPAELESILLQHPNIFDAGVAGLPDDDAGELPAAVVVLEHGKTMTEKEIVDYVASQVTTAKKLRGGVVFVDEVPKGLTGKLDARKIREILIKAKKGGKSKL

| Structure (SMILES) | Potency |
| --- | --- |
| Cc1[nH]n(C)c(=O)c1N=Nc1ccc(S(C)(=O)=O)cc1 | inactive |
| O=C(Cc1ccsc1)N1CCN(S(=O)(=O)c2cc(C(F)(F)F)cc(C(F)(F)F)c2)CC1 | inactive |
| Fc1cc(F)c2nc(Nc3nc4c(F)cccc4s3)sc2c1 | 4.78 µM (active) |
| CCc1ccc(NC(=O)c2cc(S(=O)(=O)NC3CCCCCC3)ccc2F)cc1 | inactive |
| Cc1cc(NC(=O)CSc2nc3ccccc3n2CC(C)C)no1 | inactive |
| Cc1ccc2c(c1)C(O)(CC(=O)c1cccnc1)C(=O)N2 (stereo not drawn) | inactive |
| Cc1ccc(OCC(=O)Nc2ccc(NC(=O)c3cccs3)cc2)c(C)c1 | inactive |
| Cc1cc(Cl)c2oc(C(=O)N(C)C(C)c3ccccn3)c(C)c2c1 (stereo not drawn) | 19 µM (active) |
| Cc1ccc2c(c1)C1CN(C)CCC1N2S(=O)(=O)c1cccc(F)c1 (stereo not drawn) | inactive |
| CC(=O)Nc1ccc(-c2nc3ccccc3o2)cc1 | 3.01 µM (active) |
| CCn1c(=O)c2cc(C(=O)NCCc3ccc(Cl)cc3)sc2c2ccccc21 | inactive |
| COc1cccc(CNC(=O)c2n[nH]c3ccccc23)c1 | 26.9 µM (active) |
| COc1cc2ccccc2cc1C(=O)N1CCOCC1 | inactive |
| COCc1c(C(=O)OCC(=O)Nc2ccc(OC(F)F)cc2)oc2ccccc12 | inactive |
| CCOC(=O)c1nc(Nc2ccc(C(=O)OC)cc2)c2ccccc2n1 | inactive |
| Cc1ccc(CN(C(=O)c2ccccc2[N+](=O)[O-])c2ccccn2)cc1 | inactive |
| CSc1ccccc1NC(=O)c1cnc2sc(C)cn2c1=O | 5.36 µM (active) |
| CC1CCN(S(=O)(=O)c2ccc3c(c2)N(CC(=O)NCc2ccccc2Cl)C(=O)CO3)CC1 | inactive |
| COc1cc(/C=N\NC(=O)c2nonc2N)c(OC)cc1Br | inactive |
| CCc1ccc(NC(=O)CCS(=O)(=O)c2cc3c(cc2Cl)NC(=O)CO3)cc1 | inactive |
| O=C(c1cccc(Br)c1)N1CCN(Cc2cc(=O)n3nc(-c4ccccc4)sc3n2)CC1 | inactive |
| CCCN1CCN(CCCNC(=O)c2ccc3nc(Cc4ccccc4)oc3c2)CC1 | inactive |
| CCOC(=O)Cc1csc(NC(NC(=O)OCC)(C(F)(F)F)C(F)(F)F)n1 | inactive |

| Structure (SMILES) | Potency |
| --- | --- |
| Cc1ccc2nc(N3CCN(C(=O)c4ccco4)CC3)sc2c1 | 10.7 µM (active) |
| O=C(OCC(=O)N1CCN(C(=O)c2ccco2)CC1)c1ccc(Cl)c(Cl)c1 | inactive |
| COc1cc(SC)ccc1C(=O)Nc1nc(C)cs1 | 0.0757 µM (active) |
| O=C(NCCc1ccccc1)c1ccc2c(c1)N(Cc1ccccc1)CCS2 | inactive |
| O=C(CSc1nc2ccccc2o1)N/N=C/c1ccccc1C(=O)O | inactive |
| CCN(CC)c1nn2c(=O)c(C(=O)NCCc3ccccc3)cnc2s1 | inactive |
| CCCCN1CC(c2nc3ccccc3n2CCCCOc2ccc(C)cc2C)CC1=O (stereo not drawn) | inactive |
| Nc1nc(SCCOc2ccccc2)n[nH]1 | inactive |
| CCOc1cc2[nH]c(=O)n(Cc3ccc(C(=O)NCCN(CC)CC)cc3)c(=O)c2cc1OCC | inactive |
| CC(=O)Nc1cccc2c1[n+]([O-])c(C)c(C)[n+]2[O-] | inactive |
| CCC(=O)OCCNc1nc(-c2ccccc2)nc2ccccc12 | inactive |
| O=C(COc1ccc(Cl)cc1)N(Cc1ccco1)Cc1ccco1 | inactive |
| COc1ccccc1CNC(=O)CCn1c(=O)c2ccccc2n(CC(=O)Nc2ccc(Br)cc2F)c1=O | inactive |
| CCCN(CCC)C(=O)C(Cc1ccccc1)NS(=O)(=O)c1ccc2c(c1)c(=O)n(C)c(=O)n2C (stereo not drawn) | inactive |
| COc1ccc(C)cc1NC(=O)CN1c2cccc3cccc(c23)S1(=O)=O | inactive |
| COc1ccc(OC)c(CNC(=O)Cn2nc(C)c3c(C)n(-c4ccccc4)nc3c2=O)c1 | inactive |
| CCCCN(CC)CCCNC(=O)c1nn(C)c2c1CSc1ccccc1-2 | inactive |
| CCOc1ccc(-n2nc3ccc(NC(=O)c4ccc(OC)c(Cl)c4)cc3n2)cc1 | inactive |
| COc1cc(C(=O)Nc2cc(C(F)(F)F)ccc2-n2cncn2)cc(OC)c1OC | inactive |
| CC(C)(C)Nc1nc(-c2ccccn2)nc2ccccc12 | inactive |
| Cc1nc(Cl)c(C#N)c2c1CCCC2 | inactive |
| O=C(Nc1ccc2nc(SCC(=O)N3CCCc4ccccc43)sc2c1)c1ccc(Cl)cc1 | inactive |
| O=C(Nc1cc(Cl)cc(Cl)c1)c1ccc2c(c1)N(Cc1cccc(Cl)c1)C(=O)c1ccccc1S2=O (stereo not drawn) | inactive |

| Structure (SMILES) | Potency |
| --- | --- |
| CC(=O)Nc1ccc(S(=O)(=O)Nc2ccc(N3CCOCC3)c(F)c2)cc1 | inactive |
| COc1cccc(/C=N\NC(=O)C2=NNC(=O)C2C)c1O (stereo not drawn) | 6.01 µM (active) |
| Cc1ccc(OCC(=O)Nc2ccc3oc(=O)ccc3c2)cc1C | inactive |
| CCC(Sc1nc2n[nH]c(C)c2c(=N)n1-c1ccccc1Cl)C(=O)N(CC)CC (stereo not drawn) | inactive |
| COc1ccc2nc(NC(=O)NC3CCCCC3)sc2c1 | 9.53 µM (active) |
| CCCC(=O)Nc1nc2ccc(NC(=O)c3c(F)c(F)c(OC)c(F)c3F)cc2s1 | inactive |
| O=C(CSCc1cnn(-c2ccccc2)c1-n1cccc1)NCc1ccc(Cl)cc1 | inactive |
| O=C(CSc1nc2c(c(=O)[nH]1)CN(Cc1ccc(F)cc1)CC2)Nc1ccccc1Cl | inactive |
| COc1ccc(-c2cn3nc(N4CCC(C(=O)Nc5cccc(C)c5C)CC4)sc3n2)cc1 | inactive |
| O=C1CCCc2cc(S(=O)(=O)N3CCCC(C(=O)NCc4ccccc4)C3)ccc2N1 (stereo not drawn) | inactive |
| NS(=O)(=O)c1ccc(NS(=O)(=O)/C=C/c2ccccc2)cc1 | inactive |
| O=C(NCc1cccnc1)c1cn(-c2ccccc2)nc1-c1cccs1 | 6.01 µM (active) |
| O=C(NCCCNC(=O)c1ccccc1Cl)c1cnccn1 | inactive |
| CC(C)(C)OC(=O)N[C@H](C(=O)OC(C)(C)C)c1ccc(Br)cc1 | inactive |
| CCOC(=O)/C(C#N)=C/c1ccc(N2CCCCC2)cc1 | 2.69 µM (active) |
| Cc1ccc(-n2c(SCC(=O)Nc3cccc(F)c3)nc3c(oc4ccccc43)c2=O)cc1C | inactive |
| Cc1nn(CC(=O)O)c(=O)c2cc3cc(F)ccc3n12 | inactive |
| O=[N+]([O-])c1ccc(C=Nc2ccc(Cl)cc2Cl)s1 | 2.13 µM (active) |
| C[C@@H](NC(=O)[C@@H]1Cc2ccccc2CN1)C(=O)NC1CCCC1 | inactive |
| CCOc1ccc(NC(=O)c2ccc(NC(=O)COC(=O)c3ccc(NC(=O)CC#N)cc3)cc2)cc1 | inactive |
| O=C1N(Cc2ccc3c(c2)OCO3)c2ccccc2C1(O)c1c[nH]c2ccccc12 (stereo not drawn) | inactive |
| O=C(Nc1ccc(Oc2ccccc2)cc1)c1ccco1 | 5.36 µM (active) |
| C#CCSc1nnc(-c2sc3ccccc3c2Cl)o1 | 5.36 µM (active) |

| Structure (SMILES) | Potency |
| --- | --- |
| Cn1cc[n+](C)c1COc1ccc(C=O)cc1 | inactive |
| CCCCN(CC)CCCNC(=O)Cn1ncc2c([nH]c3ccc(C)cc32)c1=O | inactive |
| O=C(/C=C/Sc1ncn[nH]1)c1ccc(Cl)cc1 | 1.9 µM (active) |
| COc1ccc(C(=O)c2oc3ccccc3c2NC(=O)COc2cccc(C)c2)cc1 | inactive |
| CNS(=O)(=O)c1ccc(C(=O)NCC(=O)NCCc2ccc3c(c2)OCCO3)cc1 | inactive |
| CCOC(=O)c1c(S(=O)(=O)N2CCC(C(=O)NCc3ccccc3OC)CC2)c(C)n(C)c1C | inactive |
| CCc1noc(C)c1C(=O)N1CCN(S(=O)(=O)c2cccc(C(F)(F)F)c2)CC1 | inactive |
| CCCCCc1ccc(-c2ccc(OCC)cc2)nc1 | 10.7 µM (active) |
| Cc1ccc(S(=O)(=O)N2CCC(C(=O)OCC(=O)N3CC(=O)Nc4ccccc43)CC2)cc1 | inactive |
| CCCc1nc2ccccc2c(=O)n1/N=C/c1ccc(O)c(O)c1 | inactive |
| Fc1ccc(CSc2nc(NCc3ccccc3)c3ccccc3n2)cc1 | inactive |
| Cc1ccc(OCCSc2nc(C)c(Cc3ccccc3)c(=O)[nH]2)cc1 | inactive |
| COc1ccc2cc(-c3nc(Cl)c4c5c(sc4n3)CC(C)CC5)c(=O)oc2c1 (stereo not drawn) | inactive |
| CC(OC(=O)CN1C(=O)c2ccccc2C1=O)C(=O)c1ccccc1 (stereo not drawn) | inactive |
| CCc1nc2cccnc2n1-c1ccc(CC(=O)Nc2c(C)cccc2C)cc1 | inactive |
| S=c1[nH]c(-c2cccs2)cn1-c1ccccc1 | inactive |
| O=C(Nc1ccc2c(c1)OCO2)C1CC1(Cl)Cl (stereo not drawn) | 16.9 µM (active) |
| CCC(C)Nc1oc(-c2ccc(COc3ccc(Cl)cc3)o2)nc1C#N (stereo not drawn) | inactive |
| COc1cccc(NC(=O)CN(C)C(=O)CSCc2nc3scc(-c4cccs4)c3c(=O)[nH]2)c1 | inactive |
| CC(C)CC(=O)N/C(N)=N/c1nc2ccccc2s1 | 0.953 µM (active) |
| CSc1ccc(CCNC(=O)c2cc(C)nc3c2c(C)nn3-c2cccc(F)c2)cc1 | inactive |
| COc1ccc(OC)c(-n2nnc(-c3nc(-c4cc(OC)c(OC)c(OC)c4)no3)c2C)c1 | inactive |
| COc1cccc(NC(=O)CSc2cc(=O)n(C)c3ccc(Cl)cc23)c1 | inactive |

| Structure (SMILES) | Potency |
| --- | --- |
| COc1ccc(Cn2c(=S)[nH]c3cc(C(=O)N4CCCCC4)ccc3c2=O)cc1 | inactive |
| O=C(Cc1nn[nH]n1)NCCC1=CCCCC1 | inactive |
| CCSc1nnc(NC(=O)c2ccc(C)cc2)s1 | 2.69 µM (active) |
| CCOc1ccccc1NC(=O)Cn1nnc(C(=O)Nc2ccc(C)c(C)c2)c1N | inactive |
| O=C(/C=C/c1ccc(Cl)cc1)N1CCN(c2ccccc2[N+](=O)[O-])CC1 | inactive |
| N#Cc1nc(-c2cccc3ccccc23)oc1N | inactive |
| Cc1ccc(N/N=C2\COC(C)(C)CC2=O)cc1 | 7.57 µM (active) |
| C=CCn1c(SCC(=O)NC(=O)Cc2ccccc2)nc2ccccc2c1=O | inactive |
| CCNC(=O)c1cnn(-c2ccccc2)c1-c1ccccc1 | inactive |
| C=CCNc1cnn(-c2ccc(C)cc2)c(=O)c1Cl | 15.1 µM (active) |
| Cc1ccc(Cn2c(CNC(=O)Cc3cccc(C)c3)nc3cccnc32)cc1 | inactive |
| Cc1[nH]n(-c2ccc([N+](=O)[O-])cc2)c(=O)c1C=NCCN1CCN(C(=O)c2ccccc2F)CC1 | inactive |
| Cc1ccc(C)c(N2CCN(C(=O)C3CCC(CNS(=O)(=O)c4cccs4)CC3)CC2)c1 (stereo not drawn) | inactive |
| COc1ccc(NC(=O)c2cccc3c2C(=O)N(CC2CCCO2)C3)cc1OC (stereo not drawn) | 26.9 µM (active) |
| CCOC(=O)c1ccc(NC(=O)C2CCN(S(=O)(=O)c3ccc4c(c3)CCCC(=O)N4)CC2)cc1 | inactive |
| CC(C)(C)NC(=O)c1cc(NC(=O)c2ccco2)cc(NC(=O)c2ccco2)c1 | inactive |
| Cc1ccccc1CN1CCC(CNC(=O)c2cc3ccc4cccnc4c3[nH]2)CC1 | inactive |
| COCCNC(=O)c1ccc2c(c1)N=C(C)c1cc(C)ccc1S2 | inactive |
| CCCSc1ncc(Cl)c(C(=O)Nc2sc3c(c2C(=O)NCCOC)CCCC3)n1 | inactive |
| Cc1cc2ncn(CCCCOc3ccccc3)c2cc1C | inactive |
| CCOC(=O)N1CCN(S(=O)(=O)c2ccc3c(c2)C(C)C(=O)N3)CC1 (stereo not drawn) | inactive |

From PubChem BioAssay AID588342 (National Center for Advancing Translational Sciences (NCATS), 2011)
